Here are results for 27 molecules from PubChem BioAssay.

The source made the active and inactive calls.

This assay can be described thus: plasmodial surface anion channel blockers, osmotic lysis – cell-based, P. falciparum Indochina, OD700, 2 h, primary screen (AID 1155).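 Further: lysis reports solute entry through the parasite surface anion channel PSAC.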 Particulars: P. falciparum Indochina infected erythrocytes, higher = more signal, called active from +8 up or from −8 down.
Take `COC(=O)CC=C[C@@H](C)[C@@H](C=NOC(C)CN1CCCCc2nc(C)c(C)cc21)OC` (some centres not stated): the z-score was 0.322 (inactive). The value for `CCOC(=O)[C@H](CC(C)C)NC(=O)CCC1CC(OC(=O)NCc2ccc3c(c2)OCO3)CC2(CCCC(COC(=O)NCCc3ccc(Cl)cc3)O2)O1` (some centres not stated) was -0.39 (inactive); that for `CC(CCN1CCc2nc(-c3ccccc3)c(-c3ccccc3)cc2C1)=NO[C@H](C)c1cn([C@H](CO)Cc2ccccc2)nn1` was 0.147 (inactive); that for `CC(CCC(=O)OC[C@H]1O[C@H](C#Cc2ccccc2)C=C[C@@H]1Oc1ccc(C)cc1)=NO[C@H](C)c1cn([C@@H]2COC[C@H]2O)nn1` was 3.78 (inactive). The value for `CC(CCN1CCc2nc(-c3ccccc3)c(-c3ccccc3)cc2C1)=NOC(C)CN1CCCc2nc(C)c(C)cc21` (configuration not stated) was 0.494 (inactive). The value for `CCC1=NOC(CCC2CC(OC(=O)NCc3cccc4c3OCO4)CC3(CCCC(COC(=O)NCCc4ccc(Cl)cc4)O3)O2)C1` (configuration not stated) was -0.172 (inactive); that for `CCOC(=O)CCN1C(=O)[C@H]2[C@@H]3C(=CC[C@H]2C1=O)C(=O)[C@H]1O[C@H]1[C@H]3O` was 0.673 (inactive). For the molecule `CON=C(C)CCC(=O)OC[C@H]1O[C@H](C#Cc2ccccc2)C=C[C@@H]1Oc1ccc(C)cc1`, the z-score was 0.277 (inactive).

For `Cc1cc2c(nc1C)CCCCN2CC(O)CN1CCCc2nc(-c3ccc(Br)cc3)ccc21` (configuration not stated), the z-score was 0.0477 (inactive). The value for `COC(=O)[C@H](C)NC(=O)CCC1CC(OC(=O)NCc2cccc3ccccc23)CC2(CCCC(COC(=O)NCCc3ccccc3OC)O2)O1` (some centres not stated) was 1.37 (inactive); that for `CC#CCOCCC=C1c2ccccc2[C@@H](OC)[C@@H]1C` was -0.16 (inactive). As for `CCO[C@H](c1cc(OC)cc([N+](=O)[O-])c1OC)[C@H](C)[C@@H](OC)[C@H](C)C=CCC(=O)OC`, the figure is 0.282 (inactive); as for `O=C1[C@H]2[C@H]3[C@H](O)[C@H](O)CC(=NOC[C@@H](O)COCc4ccco4)[C@@H]3CC[C@H]2C(=O)N1c1cccc(Oc2ccccc2)c1`, 0.802 (inactive); as for `COC(=O)[C@@H]1CC[C@H](C)[C@@H](c2ccc(Br)cc2)N1C[C@@H](O)CN=[N+]=[N-]`, -0.514 (inactive). The value for `CCOC(=O)[C@H](Cc1ccccc1)NC(=O)CCC1CC(OC(=O)NCc2cccc3ccccc23)CC2(CCCC(COC(=O)NCC3CCCCC3)O2)O1` (some centres not stated) was -0.393 (inactive); that for `C#CCCCON=C1[C@H]2CCn3c(=O)n([C@@H](CC)c4ccccc4)c(=O)n3[C@H]2[C@H](O)[C@@H]2O[C@H]12` was 0.193 (inactive); that for `C[C@@H]1C=CCC(=O)OC[C@H](C)C(=O)N[C@@H](Cc2ccccc2)C(=O)OC1` was -0.506 (inactive). Regarding `Cc1ccc2[nH]c3nc(CCCn4ccnc4-c4ccccc4)nnc3c2c1`, the z-score is 0.751 (inactive).

As to `CC(CCN1CCc2nc(-c3ccccc3)c(-c3ccccc3)cc2C1)=NO[C@@H](C)c1cc(-c2c(C)cc(C)cc2C)no1`, the z-score was -0.429 (inactive).

On to `O=C1[C@H]2CCn3c(=O)n(Cc4cc5c(cc4Cl)OCO5)c(=O)n3[C@H]2[C@H](O)[C@@H]2O[C@H]12`, for which the z-score was -0.511 (inactive).

`CCCNC(=O)OC[C@H]1O[C@H](CCON=C[C@@H](NS(=O)(=O)c2ccc(C)cc2)[C@H](C)C=CCC(=O)OC)C=C[C@@H]1Oc1ccc(OC)cc1`: the z-score was 1.2 (inactive). As for `CCN1C(=O)[C@H]2[C@H]3[C@H](O)[C@H](O)CC(=NOCC[C@@H]4C=C[C@H](OC(C)=O)[C@@H](COC(C)=O)O4)[C@@H]3CC[C@H]2C1=O`, the figure is 0.329 (inactive).

For `COc1ccc(O[C@H]2C=C[C@@H](c3ccccc3)O[C@@H]2COC(=O)CCC(C)=NOC[C@@H](O)COCc2ccco2)cc1`, the z-score is -1.05 (inactive). As for `CC(C)[C@@H](OCc1ccccc1)[C@H](C)C=NOC[C@@H](O)[C@H]1O[C@@H]2OC(C)(C)O[C@@H]2[C@H]1O`, the figure is -0.211 (inactive); as for `O=C1C2=CC[C@H]3C(=O)N(Cc4ccccc4)C(=O)[C@H]3[C@H]2[C@H](O)[C@@H]2O[C@H]12`, 0.147 (inactive). Regarding `COC(=O)[C@H](C)NC(=O)CCC1CC(OC(=O)NCc2ccc3c(c2)OCO3)CC2(CCCC(COC(=O)NCc3ccccc3)O2)O1` (some centres not stated), the z-score was 0.0056 (inactive).

Regarding `CC(C)CON=C1C[C@@H](O)[C@@H](O)[C@@H]2[C@@H]3C(=O)N(Cc4ccccc4)C(=O)[C@@H]3CC[C@H]12`, the z-score was -1.19 (inactive).
